Test results as given in PubChem BioAssay AID1851 (National Center for Advancing Translational Sciences (NCATS), 2009).
The whole screen tested about 16,000 compounds, of which about 2,600 (16%) were called active. Roughly 20% stayed inconclusive and do not appear here. The call rests on the fitted dose curve; in most records, active means well fitted curve in the direction sought with a large enough effect; inconclusive means small, poorly fitted or top-dose-only effect, or effect the other way; inactive means no such curve, though single readings can be large or run the other way. These entries were drawn from the full list.

Biological target: Cytochrome P450 2D6 (Homo sapiens) (UniProt P10635)
Assay: Cytochrome panel assay with activity outcomes
Conditions: recombinant CYP, pro-luciferin dealkylation, luminescence, p450-cyp2d6; series mostly up to 57.1 µM; activity, negative = inhibition: at the top concentration
On the % scale 0 is the no-effect control and ±100 the full control effect.

Chain of Cytochrome P450 2D6 (Homo sapiens) (P10635 whole entry, looked up): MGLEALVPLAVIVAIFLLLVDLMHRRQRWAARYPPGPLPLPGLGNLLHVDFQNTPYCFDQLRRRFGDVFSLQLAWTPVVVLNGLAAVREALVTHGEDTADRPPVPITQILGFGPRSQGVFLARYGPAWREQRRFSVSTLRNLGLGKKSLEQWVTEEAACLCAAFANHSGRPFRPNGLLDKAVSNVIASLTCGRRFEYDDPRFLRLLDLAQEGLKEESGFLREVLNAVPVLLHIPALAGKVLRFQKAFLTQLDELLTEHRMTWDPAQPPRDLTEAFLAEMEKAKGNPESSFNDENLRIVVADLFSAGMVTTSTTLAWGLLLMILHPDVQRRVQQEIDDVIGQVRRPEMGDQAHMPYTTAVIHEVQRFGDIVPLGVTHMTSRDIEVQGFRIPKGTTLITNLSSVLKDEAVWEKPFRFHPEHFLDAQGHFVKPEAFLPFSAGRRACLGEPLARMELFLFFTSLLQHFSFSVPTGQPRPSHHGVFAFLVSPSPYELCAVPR

activity, negative = inhibition, inactive:
Cc1ccc2nc(-c3ccc(NC(=O)c4ccc(N)cc4)c(S(=O)(=O)O)c3)sc2c1 10.5% [at 11.4 µM]
CC(=O)NCCNc1nc(-c2ccc(C(=O)N(C)C)cc2)nc2ccccc12 -4.75%
CCOc1cc2[nH]c(=S)n(CCC(=O)N3CCc4ccccc4C3)c(=O)c2cc1OCC 41.2%
N#CCCn1c(=O)c(-c2ccc(F)cc2)nc2cnc(Oc3cccc(Cl)c3)nc21 1.43%
COc1ccc(OC(=O)c2ccncc2)cc1 -16.3%
C[C@@H](N=C(N)N)C(=O)O 9.93% [at 11.4 µM]
CCOc1ccc(/C=N/Nc2nc(N3CCCC3)nc(N3CCCC3)n2)cc1OC -3.09%
O=C(N[C@@]1(C(=O)O)C[C@@H]1c1ccccc1)c1ccccc1 11.3% [at 11.4 µM]
CCNc1nc(NCC)nc(N(C)N)n1 -24.1%
CCSc1nnc(NC(=O)Cc2ccc(OC)c(OC)c2)s1 6.23%
CC(=O)OC[C@@H]1O[C@H](CCO/N=C(\C)CCN2CCCc3nc(C)c(C)cc32)C=C[C@@H]1OC(C)=O -15.6% [at 11.4 µM]
COC(=O)Cc1cc(=O)n2[nH]c(C)c(-c3ccccc3)c2n1 -5.33%
O=C(c1cc(C(F)(F)F)cc(C(F)(F)F)c1)N1CCC2(CC1)CN(Cc1ccccc1)C2 -0.939%
Nc1ccc2c3c(cccc13)C(=O)NC2=O -2.93%
Cc1cc(N2CCOCC2)nc2ccc(Cc3ccc4nc(N5CCOCC5)cc(C)c4c3)cc12 -2.88% [at 11.4 µM]
CCCNC(=O)OC[C@@H]1O[C@H](CCO/N=C\c2ccc(C(=O)N3[C@H](c4ccc(C)cc4)[C@@H](C)CC[C@H]3C(=O)OC)cc2)C=C[C@@H]1Oc1ccc(OC)cc1 9.53% [at 11.4 µM]
O=C(CCc1ccccc1)NNC(=O)C1CCCCC1 -6.85%
CCCCn1c(SCC(=O)Nc2nccs2)nc2ccccc2c1=O 7.1%
CCOC(=O)/C(C#N)=C\c1ccc(OCC(=O)Nc2ccc(C)cc2C)c(OC)c1 9.89%
Cc1occc1C(=O)NNC(=O)Cc1ccccc1 -7.57%
CCCCOc1ccc(-c2nnn(CC(=O)c3c[nH]c4ccccc34)n2)cc1 5.88%
O=C(Oc1ccccc1)N1CCC2(CC1)CN(c1ccccn1)C2 -16.7%
O=C(c1cc(C(F)(F)F)cc(C(F)(F)F)c1)N1CCC[C@@]2(CCN(Cc3nccs3)C2)C1 -15.2%
Cc1noc(C)c1-c1ccc2ncnc(NC3CCNCC3)c2c1 -0.394%
CC/C=C\CC[C@H](OC(=O)c1ccc(Br)cc1)C1=CCCCC1=O -1.66% [at 11.4 µM]
COc1cc(OC)c(C2C(C(=O)Nc3ccc(C)cc3C)=C(C)Nc3ncnn32)cc1OC (centres undefined) -0.18%
CCC[C@H]1C(=O)N2C(N(C)C)=Nc3ccc(C)cc3N2C1=O -3.99% [at 25.6 µM]
Cc1c(N2C(=O)CS/C2=N\N=C\c2ccc(Cl)cc2)c(=O)n(-c2ccccc2)n1C 21%
COc1ccc(C(C(=O)NC2CCCC2)N(C(=O)c2snc(-c3ccc(F)cc3)c2N)c2ccccc2)cc1 (centres undefined) 14.7%
COc1ccc(/C=N/NC(=O)c2cc(-c3ccc(C)cc3C)nc3ccccc23)cc1COC(C)=O 1.39%
O=C1O[C@@H]([C@H](O)[C@H](O)[C@H](O)CO)[C@@H](O)[C@@H]1O 7.22% [at 11.4 µM]
O=C(O)/C=C/C(=O)Nc1ccccc1-c1ccccc1 26.2%
O=C(O)c1c(-c2c3ccc(=O)cc-3oc3cc(O)ccc23)cc2ccccc2c1-c1ccccc1 6.33% [at 11.4 µM]
COc1ccccc1Nc1nc(-c2sc(NC(=O)c3ccc([N+](=O)[O-])cc3)nc2C)cs1 12.1%
O=S(=O)(N/N=C/c1ccc2c(c1)OCCO2)c1ccc(Cl)cc1 -9.99%
COc1ccc(C(=O)c2ccc(OC)c(OC)c2)cc1OC -16.3%
CC(C(=O)NC1CCCC1)N(C(=O)c1ccc(-c2ccccc2)[nH]1)c1ccccc1F (centres undefined) -20.3%
Cc1cc2nnc(SCCCCN3C(=O)c4ccccc4C3=O)n2c2ccccc12 -11.6%
O=c1cnc2cnc(Oc3cccc(Cl)c3)nc2n1C[C@H]1CCCO1 -10.4%
Cc1cnc(CNc2cc(-c3ccccc3C(F)(F)F)ncn2)cn1 3.41%
CCOC(=O)N1CCN(CC(=O)c2ccc3c(c2)CCN3)CC1 -23.3%
CN(C)S(=O)(=O)Oc1cccc(C(=O)Nc2ccccc2Cl)c1 -10.3%
CCOC(=O)C1CCCN(C(=O)CCn2nc(-c3ccccc3)ccc2=O)C1 (centres undefined) -20.7%

AC50, active:
O=C(Nc1ccc(S(=O)(=O)N2CCCC2)cc1)c1ccc(CN2CCOCC2)cc1 5.01 µM
CSc1ccc(Cl)c(C(=O)NCCOc2cc(C)ccc2C(C)C)c1 11.2 µM
OC(COCC1COc2ccccc2O1)CN1CCN(c2ccccc2F)CC1 (centres undefined) 2.24 µM
CNc1cc(-c2ccccc2CN(C)C)ncn1 0.631 µM
O=C(Nc1ccc(Cl)cc1)OCCn1nnnc1C(c1ccccc1Cl)N1CCOCC1 (centres undefined) 15.8 µM
COc1cc(COc2cc(N)c(Cl)cc2C(=O)CCC2CCN(CCNS(C)(=O)=O)CC2)cc(OC)c1 0.794 µM
O=C(c1ccco1)N1CCC2(CCN(Cc3ccccc3)CC2)CC1 3.98 µM
CS(=O)(=O)N1CCC2(CCCN(c3ncccn3)C2)CC1 15.8 µM
Cc1cc(C)c2c(-n3cccc3)n[nH]c2n1 25.1 µM
COC(=O)[C@@]1(Cc2ccccc2)[C@H]2c3cc(C(=O)N4CCCC4)n(Cc4c(CO)[nH]cc(C)c4=O)c3C[C@H]2CN1C(=O)c1ccccc1 12.6 µM
NNC(=O)c1ccc[n+](CCc2ccccc2)c1 2 µM
COc1ccccc1/C=C/C=N/N1CCN(Cc2cccc3ccccc23)CC1 7.94 µM
C[C@@H](C(=O)Nc1ccc2ccccc2c1)[C@H]1C[C@]1(C)[C@H](NC(=O)Oc1ccc(F)cc1)c1ccccc1 2.51 µM
CN(C)CCCn1c2c3ccccc3ccc2c2oc(=O)c3ccccc3c21 1.26 µM
COc1ccc(-c2coc3cc(OC)cc(O)c3c2=O)cc1 0.0355 µM
N#C/C(=C\c1ccc(Cl)cc1)c1nc2ncccc2[nH]1 12.6 µM
